PubChem BioAssay (NCI)
About 79,000 compounds went through this panel and 15% of them were active in at least one assay; those are over-represented in the sample as a whole. Calls of active or inactive are those of the source. No stated cut-off is given here; in the data, active means growth inhibition above about 70%; inactive means the rest.

Legend:
[1] = NCI Yeast Anticancer Drug Screen. Data for the rad50 strain (AID 155);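 further: 0% = growth of vehicle-only cultures of the same strain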; conditions: S. cerevisiae rad50 strain growth inhibition, active compounds read high
How it was run: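 Readout: growth inhibition relative to vehicle-treated cultures. Compound exposure was carried out in a genetically defined yeast strain deficient in DNA damage repair.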

[2] = NCI Yeast Anticancer Drug Screen. Data for the mec2-1 strain (AID 157); conditions: S. cerevisiae mec2-1 strain, active compounds read high
How it was run: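 Using mec2-1 yeast: add compound, measure growth, express inhibition versus vehicle-treated cultures.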

[3] = NCI Yeast Anticancer Drug Screen. Data for the sgs1 mgt1 strain (AID 161);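 further: 0% = growth of cultures given vehicle only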; conditions: S. cerevisiae sgs1 mgt1 strain, active compounds read high
How it was run: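 Growth of a repair-deficient yeast mutant was monitored after compound treatment and expressed as inhibition relative to vehicle-treated cultures.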

[4] = NCI Yeast Anticancer Drug Screen. Data for the cln2 rad14 strain (AID 165);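 further: 0% = growth equal to vehicle treated cultures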; conditions: S. cerevisiae cln2 rad14 strain, active compounds read high
How it was run: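 Yeast strain cln2 rad14, bearing defects in cell cycle control and DNA repair, serves as the test system; values reflect growth inhibition compared with vehicle.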

[5] = NCI Yeast Anticancer Drug Screen. Data for the bub3 strain (AID 167); conditions: S. cerevisiae bub3 mutant strain, active compounds read high
How it was run: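 Readout: yeast growth inhibition, expressed relative to vehicle-only wells. The test organism is a mutant strain from a panel with lesions in DNA repair or checkpoint genes.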

[6] = NCI Yeast Anticancer Drug Screen. Data for the mlh1 rad18 strain (AID 175); conditions: S. cerevisiae mlh1 rad18 strain growth inhibition, active compounds read high
How it was run: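 Steps: expose repair-defective yeast to compound; measure growth; express inhibition against vehicle-treated controls.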

[7] = at 5.0 µM (retest, dose inferred, filed as 0.5)
[8] = at 50.0 µM (retest, dose inferred, filed as 5.0)

Measured: growth inhibition

Fc1cccc(CSc2ncnc3c2ncn3C2CCCS2)c1 (configuration not stated)
active: [1]; [8] 70% | [1]; at 50.0 µM 84.9% | [2]; [8] 87% | [2]; at 50.0 µM 90% | [3]; [8] 92% | [3]; at 50.0 µM 93.3% | [4]; [8] 87% | [4]; at 50.0 µM 82% | [5]; [8] 82% | [5]; at 50.0 µM 90% | [6]; [8] 88% | [6]; at 50.0 µM 92.5%
inactive: [1]; [7] 4% | [2]; [7] 1% | [3]; [7] 6% | [4]; [7] 26% | [5]; [7] 1% | [6]; [7] 3%

CC(C)C(Cl)CC/C(CBr)=C(\Cl)CCl (configuration not stated)
active: [1]; [8] 89% | [1]; at 50.0 µM 75% | [2]; [8] 92% | [2]; at 50.0 µM 80.8% | [3]; [8] 99% | [3]; at 50.0 µM 92.4% | [4]; [8] 96% | [4]; at 50.0 µM 91.1% | [5]; [8] 98% | [5]; at 50.0 µM 92.3% | [6]; [8] 97%
inactive: [1]; [7] 28% | [2]; [7] 29% | [3]; [7] 27% | [4]; [7] 24% | [5]; [7] 23% | [6]; [7] 28% | [6]; at 50.0 µM 18.9%

Cc1ccc(S(=O)(=O)N/N=C2/CC[C@H](C(C)(C)C)C[C@@H]2C)cc1
active: [1]; [8] 96% | [1]; at 50.0 µM 86.2% | [2]; [8] 97% | [2]; at 50.0 µM 90% | [3]; [8] 98% | [3]; at 50.0 µM 77.4% | [4]; [8] 85% | [4]; at 50.0 µM 87.7% | [5]; [8] 97% | [5]; at 50.0 µM 84.7% | [6]; [8] 98% | [6]; at 50.0 µM 76.3%
inactive: [1]; [7] 9% | [2]; [7] -15% | [3]; [7] -2% | [4]; [7] -35% | [5]; [7] -18% | [6]; [7] -1%

NC(=S)NNCCC(=O)Nc1ccccc1C(F)(F)F
inactive: [1]; [7] 2% | [1]; [8] 3% | [1]; at 50.0 µM -9.75% | [2]; [7] -2% | [2]; [8] 2% | [2]; at 50.0 µM 12.2% | [3]; [7] 3% | [3]; [8] 4% | [3]; at 50.0 µM -1.9% | [4]; [7] -3% | [4]; [8] 7% | [4]; at 50.0 µM 6.15% | [5]; [7] 0% | [5]; [8] 1% | [5]; at 50.0 µM 65.8% | [6]; [7] -2% | [6]; [8] 7% | [6]; at 50.0 µM 2.75%

C/C(=N\NC(=S)Nc1ccc([N+](=O)[O-])cc1)c1nc2ncccc2[nH]1
inactive: [1]; [7] -8% | [2]; [7] -22% | [2]; at 50.0 µM 61% | [3]; [7] -14% | [3]; at 50.0 µM 62.2% | [4]; [7] 5% | [4]; at 50.0 µM 67.2% | [5]; [7] -35% | [6]; [7] 4% | [6]; at 50.0 µM 60.1%
active: [1]; [8] 71% | [1]; at 50.0 µM 72.3% | [2]; [8] 89% | [3]; [8] 70% | [4]; [8] 93% | [5]; [8] 95% | [5]; at 50.0 µM 75.5% | [6]; [8] 92%

COC(=O)C(=O)/C=C(/O)c1ccc(OC)cc1
inactive: [1]; [7] -16% | [1]; [8] -1% | [1]; at 50.0 µM -2.15% | [2]; [7] -28% | [2]; [8] -9% | [2]; at 50.0 µM -28.3% | [3]; [7] -7% | [3]; [8] 5% | [3]; at 50.0 µM 43% | [4]; [7] -12% | [4]; [8] 18% | [4]; at 50.0 µM 4.15% | [5]; [7] -4% | [5]; [8] 24% | [5]; at 50.0 µM 9.85% | [6]; [7] -34% | [6]; [8] 38% | [6]; at 50.0 µM -26.5%

CCCC1c2ccc(O)cc2CC1c1ccc(O)cc1 (configuration not stated)
inactive: [1]; [7] -1% | [2]; [7] -4% | [3]; [7] -3% | [4]; [7] 11% | [4]; at 50.0 µM 52.4% | [5]; [7] -1% | [6]; [7] 1%
active: [1]; [8] 99% | [1]; at 50.0 µM 99.2% | [2]; [8] 99% | [2]; at 50.0 µM 99.4% | [3]; [8] 99% | [3]; at 50.0 µM 99.5% | [4]; [8] 99% | [5]; [8] 99% | [5]; at 50.0 µM 98.7% | [6]; [8] 99% | [6]; at 50.0 µM 98.5%

S=c1sc2c(s1)SCCOCCOCCOCCS2
inactive: [1]; [7] -4% | [1]; [8] 3% | [1]; at 50.0 µM 29.3% | [2]; [7] 5% | [2]; [8] 7% | [2]; at 50.0 µM 0.95% | [3]; [7] -12% | [3]; [8] 5% | [3]; at 50.0 µM 30.6% | [4]; [7] 12% | [4]; [8] 8% | [4]; at 50.0 µM 31.1% | [5]; [7] 4% | [5]; [8] 36% | [5]; at 50.0 µM 22.2% | [6]; [7] -15% | [6]; [8] -13% | [6]; at 50.0 µM 23.4%

O=C(c1ccc(Br)cc1)C1N=NCC1c1ccccc1 (configuration not stated)
inactive: [1]; [7] 1% | [1]; [8] 36% | [1]; at 50.0 µM -4.75% | [2]; [7] 9% | [2]; [8] 52% | [2]; at 50.0 µM 64.7% | [3]; [7] 4% | [3]; [8] -14% | [3]; at 50.0 µM 64.7% | [4]; [7] 6% | [4]; [8] 65% | [4]; at 50.0 µM 12.8% | [5]; [7] 0% | [5]; [8] 59% | [6]; [7] -4% | [6]; [8] 64%
active: [5]; at 50.0 µM 86.3% | [6]; at 50.0 µM 80.2%
